# According to PubChem BioAssay AID463173 (ICCB-Longwood Screening Facility, Harvard Medical School, 2010):
# Among all 52,000 compounds or so, about 1,700 (3.3%) were called active. The entries come from a sample that favours actives as a whole. Unmarked numbers belong to inactive results. Cut-off read from the data, not from the text of the source: active = survival mostly below about 52% (no sharp cut-off); inactive = mostly above about 56%.
# Test system: Wild type
# Assay: growth inhibition of S. aureus wild type versus tarO mutant, primary screen, teichoic acid synthesis inhibitors, RN4220, OD600 (AID 463173)
# Conditions: S. aureus RN4220 wild type/DeltatarO growth, OD600, 18 h, hits give low values, screened at 18.75 µg/mL (by protocol)
row,Structure (SMILES),survival
1,Cc1nn(CCC(=O)N2CCN(c3ccccc3)CC2)c(C)c1S(=O)(=O)N1CCCC1,-6% (active)
2,CC(=O)c1cccc(Nc2ccc3cc(S(=O)(=O)N4CCCC4)ccc3n2)c1,73%
3,Cc1ccc(-n2c(SCC(=O)Nc3cccc(Cl)c3)nc3n[nH]c(C)c3c2=N)cc1,85%
4,CCC(Oc1ccc(F)cc1)C(=O)Nc1cc(-c2ccc(C)cc2)no1 (stereo not given),64%
5,CCN(C(=O)CSc1nnc(-c2cc(OC)c(OC)c(OC)c2)o1)c1ccccc1,87%
6,CCC(C(=O)NCCc1ccc(OC)c(OC)c1)n1nc(C)c2sc3ccccc3c2c1=O (stereo not given),79%
7,COc1ccccc1C(=O)NCCSc1c(C)[nH]c2ccccc12,52%
8,Cc1ccc2nc(SCc3nc(-c4ccc(Cl)cc4)no3)[nH]c2c1,-4% (active)
9,Cc1ccc(-c2nn(CC(=O)NC3CCCCC3)c3c2cnc2ccc(F)cc23)cc1C,-3% (active)
10,COc1ccc(-c2nnn(CC(=O)Nc3sc4c(c3C#N)CCCC4)n2)cc1,109%
11,COC(=O)c1c(NC(=O)COc2c(C)ccc(C)c2C)sc2c1CCC(C)C2 (stereo not given),11% (active)
12,CCCCn1c(NCc2cc(Br)ccc2O)nc2ccccc21,69%
13,CC1=C(C#N)C(NC(=O)c2ccccc2Cl)(C(F)(F)F)C(=O)N1 (stereo not given),139%
14,O=C(NC1CCCCCC1)c1ccc(CS(=O)c2ccc(Br)cc2)o1 (stereo not given),94%
15,Cc1cn2c(=O)cc(COC(=O)c3ccc(NC(=O)c4ccc(C(C)(C)C)cc4)cc3)nc2s1,-3% (active)
16,Cc1ccc(-n2c(SCC(=O)NCc3ccccc3)nc3n[nH]c(C)c3c2=N)cc1Cl,-6% (active)
17,Cc1ccc(CNC(=O)CSCc2nc(-c3cccc(C)c3)oc2C)cc1,-1% (active)
18,COc1ccc(-c2nc(CSCC(=O)N3CCN(c4cc(Cl)ccc4C)CC3)c(C)o2)cc1,-1% (active)
19,Cc1ccc(NC(=O)Cn2c(=O)n(CCC(=O)N3CCc4ccccc4C3)c(=O)c3ccccc32)c(C)c1,79%
20,Cc1ccc(-n2nnnc2CNC(=O)c2cc(C(F)(F)F)cc(C(F)(F)F)c2)cc1C,-3% (active)
21,Cc1ccc(C)c(CS(=O)(=O)c2cn(CC(=O)N(C(C)C)C(C)C)c3ccccc23)c1,77%
22,COc1cccc(-c2nc3c(c(SCc4ccccc4)n2)Cc2c(CO)cnc(C)c2O3)c1,101%
23,CCOc1ccc(-c2nnc(SCC(=O)c3ccc(Br)cc3)n2-c2ccccc2)cc1,92%
24,Cc1ccc(NC(=O)c2c(C)oc3ncn(CC(C)C)c(=O)c23)nc1,129%

row,Structure (SMILES),survival
1,O=C(NCC(c1cccs1)S(=O)(=O)c1cccs1)c1c(F)cccc1F (stereo not given),71%
2,O=C(CC1(O)C(=O)N(CCc2ccccc2)c2ccc(Br)cc21)c1ccccc1 (stereo not given),15%
3,Cc1ccc2nc(N3CCC(C(=O)N4CCN(c5cccc(Cl)c5)CC4)CC3)[nH]c2c1,74%
4,Cc1nc(C)c(CC(=O)O)c(=O)[nH]1,112%
5,O=C(Nc1cccc(F)c1)c1cnc2sc(N3CCCC3)nn2c1=O,74%
6,O=C(Cn1c(=O)n(Cc2ccccc2)c(=O)c2sc3ccccc3c21)NCc1ccccc1Cl,125%
7,Oc1ccc(Cl)cc1C1=Nc2ccccc2N=C(c2cccc(Br)c2)C1,137%
8,COc1ccc(CNC(=O)Cn2nc3c(cc2=O)CCCC3)cc1,64%
9,Nc1cc(=O)[nH]c2n[nH]c(=S)n12,111%
10,Cc1cc(F)ccc1S(=O)(=O)Nc1ccc2oc3c(c2c1)CC(C)CC3 (stereo not given),-6% (active)
11,COc1ccc(C2c3c(-c4ccc(F)cc4)n[nH]c3C(=O)N2c2ccccc2)cc1OC (stereo not given),134%
12,O=C(Nc1cccc(Br)c1)c1cc(-c2ccc3c(c2)OCCO3)on1,80%
13,COc1cccc(N2CCN(C(=O)CN3CCSc4ccc(S(=O)(=O)N(C)C)cc43)CC2)c1,72%
14,COc1cc(-c2ccno2)ccc1S(=O)(=O)N1CCN(c2cccc(Cl)c2)CC1,-3% (active)
15,COc1ccc(-c2cn3cccnc3n2)cc1NC(=O)c1ccccc1C(F)(F)F,69%
16,Cc1oc(-c2ccc(C(=O)NCCc3ccc(Cl)cc3)cc2)nc1CSc1ccccc1,59%
17,CCCCCS(=O)(=O)c1oc(-c2cccs2)nc1S(=O)(=O)c1ccc(C)cc1,11% (active)
18,COc1ccc(CNC(=O)c2ccc(CS(=O)Cc3ccccc3Cl)o2)cc1 (stereo not given),95%
19,CNC(=O)C1CCC(Cn2c(=O)c3sccc3n(CC(=O)N3CCCC3)c2=O)CC1 (stereo not given),77%
20,COc1ccc(OC)c(CNC(=O)C2CCN(S(=O)(=O)c3cn(C)cn3)CC2)c1,82%
21,Cc1cccc(NC(=O)c2c(Br)sc3c2CCCC3)c1,0% (active)
22,Cc1ccc(CSc2cn(CC(=O)N3CCCCC3)c3ccccc23)cc1,90%
23,Cc1cccc(NC(=O)c2cc3c([nH]c2=O)CC(c2ccccc2)CC3=O)c1 (stereo not given),-3% (active)
24,CCOc1ccc(NC(=O)Cn2c(=O)n(Cc3ccc(C(=O)NCc4ccc5c(c4)OCO5)cc3)c(=O)c3ccccc32)cc1,98%

row,Structure (SMILES),survival
1,CC(C)(C)c1ccc(C(=O)Nc2c(C(=O)c3ccc(F)cc3)oc3ccccc23)cc1,73%
2,COc1ccc(CNC(=O)c2cnn(-c3ccc(OC)cc3)c2C2CCN(C(=O)OC(C)(C)C)CC2)cc1,76%
3,CCOc1c(CC2C(=O)Nc3ccc(Br)cc32)cccc1OC (stereo not given),99%
4,CC(C)c1ccc(OCC(=O)Nc2cc(-c3nc4ncccc4o3)ccc2Cl)cc1,128%
5,OCc1nc2ccccc2n1Cc1ccccc1Cl,111%
6,COc1ccc(C(=O)NNc2ncnc3c2cnn3-c2ccc(C)c(Cl)c2)cc1,73%
7,Cc1ccc(-n2nc(C)c(C(=O)NCCCN3CCN(c4cccc(Cl)c4)CC3)c2-n2cccc2)cc1,-2% (active)
8,O=C(NCCc1ccccc1)c1cnn(-c2ccc(F)cc2)c1-n1cccc1,49%
9,Cc1cc(C)c(/C=C/c2onc(C)c2S(=O)(=O)N2CCC(C(=O)NCc3ccccc3Cl)CC2)c(C)c1,72%
10,CCc1ccccc1N(CC)C(=O)c1c(C)oc2ncn(C)c(=O)c12,71%
11,Cc1cccc(C(=O)Nc2ccc(N3CCN(c4ccc(F)cc4)CC3)c(C(=O)O)c2)c1,63%
12,O=C(Nc1ccc2oc(-c3ccc4ccccc4c3)nc2c1)c1cc(Br)ccc1Cl,96%
13,COc1cc(OC)c(NC(=O)c2cc3c(s2)-c2ccc(Cl)cc2SC3)cc1Cl,96%
14,Cc1ccc(F)cc1NC(=O)CCc1c(C)nn(-c2ccc(N3CCOCC3)nn2)c1C,113%
15,O=C(CSc1nc2c([nH]c3ccccc32)c(=O)n1-c1ccccc1)N1CCCCC1,69%
16,CCCNC(=O)c1cnc2c(-c3ccc(OCC)c(OCC)c3)c(C)nn2c1-c1ccccc1,76%
17,CCC(=O)Nc1ccc2c(c1)C(=O)OC2,110%
18,Cc1ccccc1Cn1cnc2ccccc21,116%
19,CNC(=O)C1CCN(Cc2cc3ccccc3n2Cc2cccc(C)c2)CC1,81%
20,Cc1ccccc1C(=O)Nc1sc2c(c1C(=O)NCc1ccco1)CCC(C(C)(C)C)C2 (stereo not given),88%
21,COc1ccc(-c2nc3ccccc3o2)cc1NC(=O)CSc1ccc(Cl)cc1,73%
22,COCCc1nn2c(=O)cc(COC(=O)COc3ccccc3C)nc2s1,80%
23,CCc1cccc(NC(=O)CCn2nc(C)cc2C)c1,77%
24,CCc1ccc2ncc3c(-c4ccc(C)cc4)nn(CC(=O)NCc4ccccc4)c3c2c1,65%

row,Structure (SMILES),survival
1,CCCCN1C(C(=O)c2ccccc2)=C(OC(=O)CC)c2ccccc2S1(=O)=O,0% (active)
2,CCn1c(C(=O)NCc2ccc(F)cc2)cc2oc3ccccc3c21,115%
3,COc1ccc(CNC(=O)CCn2nc(C)c3c(C)n(-c4ccccc4)nc3c2=O)cc1OC,-2% (active)
4,Cc1c(Cl)cccc1-c1ccc(/C=C(\C#N)c2nc3ccccc3[nH]2)o1,8% (active)
5,Cc1ccc(C)c(Cn2nc(C)n3c(cc4cc(C)ccc43)c2=O)c1,79%
6,CC(C)NC(=O)/C=C/c1ccc2c(c1)OCO2,110%
7,O=C(Cn1c(=O)n(-c2ccc(F)cc2)c(=O)c2sc3ccccc3c21)NC1CCCCC1,91%
8,CCOc1ccc(-c2cc(-c3nc(-c4cc(OC)c(OC)c(OC)c4)no3)[nH]n2)cc1,123%
9,CCOc1ccccc1NC(=O)CN1C(=O)C2(SCC(=O)N2c2cccc(F)c2)c2ccccc21 (stereo not given),97%
10,Cc1ccc(CN2CCC(CNC(=O)c3cnn(-c4ccccc4)c3C3CCN(C(=O)OC(C)(C)C)CC3)CC2)cc1,73%
11,O=C(CSc1nccn1Cc1ccc(F)cc1)NC1CCCC1,68%
12,CCOc1ccc(NC(=O)CCc2c(C)nc3cc(-c4ccccc4OC)nn3c2C)cc1,76%
13,O=C1CC2CCCC(CN1)N2CC(=O)NCc1ccco1 (stereo not given),104%
14,CCCCN(C)CC(O)Cn1cc(/C=C/C(=O)c2ccc(C)cc2)c2ccccc21 (stereo not given),15% (active)
15,CCOCN(C(=O)Cn1c(COC)nc2ccccc21)c1c(C)cccc1CC,111%
16,Cc1cccc2nc(-c3ccccn3)c(Nc3ccccc3)n12,21% (active)
17,Cc1ccc2nc(N(CCCN(C)C)C(=O)c3ccc(Br)s3)sc2c1,90%
18,COc1cccc(Cn2c(=O)n(-c3cccc(Cl)c3C)c(=O)c3c4c(sc32)CN(C(C)=O)CC4)c1,75%
19,Cc1ccccc1NC(=O)Cn1nc(-c2ccccc2)nc(Cc2ccccc2)c1=O,70%
20,Fc1ccc(NCc2ccccc2-c2nnc(-c3ccccc3Cl)o2)cc1,89%
21,Cn1c(=O)c2c(-c3ccccc3)n3c(c2n(C)c1=O)C(c1ccccc1[N+](=O)[O-])Nc1ccccc1-3 (stereo not given),76%
22,CCOC(=O)N1CCN(Cc2nc3cc(NC(=O)c4ccc(F)cc4)ccc3n2C(C)C)CC1,86%
23,COc1ccc2cc(C(=O)NCc3ccc4c(c3)CCN4C(=O)c3ccc(F)cc3)[nH]c2c1,68%
